Potency and affinity values are given separately. The source made the active and inactive calls.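 Rule for the calls: active = fitted half-maximal concentration for ATP signal loss at most twice the top valid dose; inconclusive = flat curve between -70 and -30%, or an invalid fit; inactive = flat within ±30%, wrong direction, or potency past limit.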

A short description of this test: viability loss in HepG2 hepatoma cells – cell-based, cherry-picks, set 5, cytotoxicity control, dose response (AID 1053118). The settings on record: ATP luminescence, 72 h; series mostly up to 26 µM.
Regarding `CN(C)C(=O)c1ccc(-c2ccc3c(c2)[C@H]2[C@H](CCN2C(=O)c2ccc(F)cc2)[C@H](CO)N3C)cc1`, the call was inactive.
Regarding `CC(=O)Nc1cccc(-c2ccnc3c2CC(C)(C(=O)Nc2cccc(C(F)(F)F)c2)O3)c1` (stereo not given), the molecule was classed as inactive.
Next, `C[C@@H]1CN([C@@H](C)CO)C(=O)c2cc(NC(=O)C3CCCCC3)ccc2O[C@H]1CN(C)Cc1ccc(-c2ccccc2)cc1`: “inactive”; `COC(=O)C[C@H]1CC[C@@H]2[C@@H](COc3ccc(NC(=O)Cc4cccs4)cc3C(=O)N2C)O1`: “inactive”.
Turning to `C[C@H]1CN([C@@H](C)CO)C(=O)c2cc(-c3ccccc3)cnc2O[C@H]1CN(C)Cc1ccccc1`, the outcome was inactive.
As for `Cc1cccc(NC(=O)c2ccc(S(=O)(=O)N3CCCCC3)cc2)n1`, the entry is “inactive”; as for `NC(=O)C1=C[C@H](c2coc3ccccc3c2=O)C[C@H](OCCCCO)O1`, “inactive”; as for `CN1CCN(C(=O)c2cccc(-c3cnc4cnc(-c5ccccc5Oc5ccccc5)cn34)c2)CC1`, “inactive”.
For `COCC(=O)Nc1ccc2c(c1)C(=O)N(C)[C@H]1CC[C@@H](CC(=O)NCc3ccccc3Cl)O[C@H]1CO2`, the molecule was classed as inactive.
As for `C[C@@H]1CN([C@H](C)CO)C(=O)c2cc(-c3ccccc3)cnc2O[C@@H]1CN(C)C(=O)c1cccc(F)c1`, the entry is “inactive”; as for `COc1ccc(-c2csc(CCn3nc(C)cc3C)n2)cc1OC`, “inactive”.
As for `CCOc1ccccc1NC(=O)c1c(NC(=O)CCC(=O)O)sc2c1CCCCC2`, the entry is “inactive”; as for `CN(C)C(=O)c1ccc(-c2ccc3c(c2)[C@@H]2[C@@H](CCN2C(=O)c2ccc(F)cc2)[C@@H](CO)N3C)cc1`, “inactive”; as for `O=C(CSc1nc2ncc(Cl)cc2[nH]1)c1c[nH]c2ccccc12`, “inactive”.
Next, `CCc1ccc(NC(=O)CSc2nnc(-c3ccco3)o2)cc1`: “inactive”.
`O=C(Nc1ccccc1F)N1C[C@@H]2[C@H](c3ccccc31)[C@H](CO)N2C(=O)C1CC1`: the molecule was called inactive.
In the case of `COCC(=O)Nc1ccc2c(c1)C(=O)N(C)[C@H]1CC[C@H](CC(=O)NCc3ccccc3Cl)O[C@@H]1CO2`, the call was inactive.
As for `COc1ccc(Cl)cc1NC(=O)CSc1nc(Nc2ccccc2)nc(N2CCOCC2)n1`, the entry is “inactive”.
Next, `Cc1ccc(-c2nc3ncccc3o2)cc1NC(=O)c1ccco1`: “inactive”; `CN1c2ccc(-c3ccccc3)cc2[C@H]2[C@H](CCN2C(=O)CN2CCOCC2)[C@H]1CO`: “inactive”.
Next, `CSc1ccccc1C(=O)C1CCCN(C(=O)CCc2cccnc2)C1` (stereo not given): “inactive”.
As for `Cc1ccc(Nc2nnc(SCc3ccccc3)s2)cc1`, the molecule was called inactive.
Next, `CCCCOc1ccc(C(C)NC(=O)C2CCCN(S(=O)(=O)CCC)C2)cc1` (stereo not given): “inactive”.
Next, `CC(C)(C)[S@](=O)N1Cc2cc(C(=O)NCc3ccccc3F)nc(-c3cccc(-c4cncnc4)c3)c2[C@@H]1CCO`: “inactive”; `C[C@H]1CN([C@@H](C)CO)C(=O)c2cc(-c3ccccc3)cnc2O[C@H]1CN(C)C(=O)c1cccc(F)c1`: “inactive”; `C[C@@H]1CN([C@H](C)CO)C(=O)c2cc(NC(=O)CCCN(C)C)ccc2O[C@H]1CN(C)Cc1ccc(-c2ccccc2)cc1`: “inactive”.
Next, `CCCc1cc(C(=O)OC)c(NC(=O)CCC(=O)O)s1`: “inactive”; `COc1ccccc1CC(=O)OC(C)C(=O)Nc1ccc(S(=O)(=O)N2CCCCC2)cc1` (stereo not given): “inactive”; `O=S(=O)(c1cccc(F)c1)N1CC[C@H]2[C@H](CO)Nc3ccc(-c4cccc(F)c4)cc3[C@H]21`: “inactive”.
`OC(CNC1CCCc2ccccc21)COc1c(Cl)cccc1Cl` (stereo not given): the outcome was inactive.
Next, `C[C@H](O)C#Cc1ccc2c(c1)O[C@H](CN(C)C)[C@@H](C)CN([C@@H](C)CO)S2(=O)=O`: “inactive”; `Cc1ccc(S(=O)(=O)N2CC[C@H]3[C@H](CO)Nc4ccc(-c5cccc(C(=O)N(C)C)c5)cc4[C@H]32)cc1`: “inactive”.
Next, `CS(=O)(=O)N1CCN(c2ccc(NC(=O)c3ccc([N+](=O)[O-])o3)cc2)CC1`: “inactive”; `CN1c2ccc(-c3ccccc3)cc2[C@H]2[C@H](CCN2C(=O)CN2CCOCC2)[C@@H]1CO`: “inactive”.
For `C[C@H](CO)N1C[C@H](C)[C@H](CN(C)C(=O)Nc2cccc3ccccc23)Oc2c(NC(=O)Nc3ccc(C(F)(F)F)cc3)cccc2C1=O`, the outcome was inactive.

The values are drawn from PubChem BioAssay AID1053118 (Broad Institute, 2014).
